Results filed as inconclusive are left out. Activity calls are given as the source filed them. Unless noted, calls follow the shape of the dose curve; as a rule, active = well fitted curve in either direction with a large enough effect (not every such curve was filed as active); inconclusive = small, poorly fitted or top-dose-only effect, or another doubt; inactive = flat fitted curve, though single readings scatter.
The compounds below were run against Glucocorticoid receptor (Homo sapiens) (UniProt P04150) (assay: GR-EFC Redistribution (AID 451; calls by dose curve; also: potency is read from the fitted curve at half-maximal effect)). Conditions: CHO-K1 GR-EFC translocation, beta-gal luminescence, 2 h.
Procedure, shortened: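 Translocation of GR-ED fusion to nuclear EA restores b-gal, read by luminescence after 1 h room-temperature detection. Engineered CHO-K1 biosensor cells, 1,000/well, exposed 2 h at 37 C to titrations up to 46 uM final.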

Glucocorticoid receptor (Homo sapiens), sequence (P04150 whole entry, looked up, the tested form may be a part): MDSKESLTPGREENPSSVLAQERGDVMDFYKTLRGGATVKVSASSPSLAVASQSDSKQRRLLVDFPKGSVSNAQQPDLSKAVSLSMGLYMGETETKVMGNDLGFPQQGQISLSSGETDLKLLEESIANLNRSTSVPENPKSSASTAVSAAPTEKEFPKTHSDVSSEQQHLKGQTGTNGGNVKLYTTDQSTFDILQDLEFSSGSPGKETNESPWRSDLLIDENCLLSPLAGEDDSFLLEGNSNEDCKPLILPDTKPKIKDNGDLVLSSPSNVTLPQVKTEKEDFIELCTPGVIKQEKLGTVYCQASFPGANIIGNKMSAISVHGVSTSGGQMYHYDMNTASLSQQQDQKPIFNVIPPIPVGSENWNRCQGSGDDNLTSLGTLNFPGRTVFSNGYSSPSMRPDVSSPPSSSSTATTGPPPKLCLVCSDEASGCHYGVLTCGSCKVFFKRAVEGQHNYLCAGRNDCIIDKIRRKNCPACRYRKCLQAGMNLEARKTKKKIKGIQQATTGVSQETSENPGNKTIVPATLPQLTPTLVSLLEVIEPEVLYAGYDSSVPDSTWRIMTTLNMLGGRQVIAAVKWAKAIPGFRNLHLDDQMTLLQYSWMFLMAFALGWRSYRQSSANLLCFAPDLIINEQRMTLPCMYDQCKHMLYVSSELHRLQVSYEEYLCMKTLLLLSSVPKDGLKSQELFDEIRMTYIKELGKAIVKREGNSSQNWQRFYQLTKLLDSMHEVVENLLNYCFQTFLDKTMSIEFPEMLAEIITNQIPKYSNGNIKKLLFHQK

Potency, inactive:
O=c1c(-c2cccs2)nc2cnc(N3CCNCC3)nc2n1CCc1ccccc1 > 46 µM
COc1cccc(Cn2c(=O)c(C)nc3cnc(N4CCNCC4)nc32)c1 > 46 µM
CN1CCN(c2ncc3nc(-c4cc(F)cc(F)c4)c(=O)n(-c4ccccc4)c3n2)CC1 > 46 µM
O=c1c(-c2ccc(Cl)cc2)nc2cnc(Oc3ccccc3)nc2n1C1CC1 > 46 µM
COc1cccc(-c2nc(N3CCN(C)CC3)c3ccccc3n2)c1 > 46 µM
COCCn1c(=O)c(-c2cn(C)c3ccccc23)nc2cnc(N3CCNCC3)nc21 > 46 µM
CN1CCN(c2ncc3nc(-c4ccccc4)c(=O)n(-c4ccccc4)c3n2)CC1 > 46 µM
COc1ccc(-n2c(=O)cnc3cnc(N4CCNCC4)nc32)cc1 > 46 µM
O=C(c1cc(C(F)(F)F)cc(C(F)(F)F)c1)N1CCC2(CC1)CCN(c1ccncc1)CC2 > 46 µM
O=c1cnc2cnc(N3CCNCC3)nc2n1Cc1ccc(F)cc1 > 46 µM
Cc1noc(C)c1-c1nc(N2CCNCC2)c2ccccc2n1 > 46 µM
CN(C)c1ccc(-c2nccc(NCCN3CCOCC3)n2)cc1 > 46 µM
COCCn1c(=O)c(-c2ccc(OC)cc2)nc2cnc(N3CCNCC3)nc21 > 46 µM
O=C(c1cc(C(F)(F)F)cc(C(F)(F)F)c1)N1CCC2(CC1)CCN(c1ccccn1)CC2 > 46 µM
O=C(Nc1cccc(F)c1)N1CCCC2(CCNCC2)C1 > 46 µM
Cc1ccccc1-c1nc(N2CCN(C)CC2)c2ccccc2n1 > 46 µM
COc1ccc(-n2c(=O)c(-c3ccccc3)nc3cnc(N4CCNCC4)nc32)cc1 > 46 µM
Cn1c(=O)c(CCc2ccccc2)nc2cnc(OCc3ccccc3)nc21 > 46 µM
COc1ccc(-c2nc3cnc(N4CCNCC4)nc3n(-c3ccccc3)c2=O)cc1 > 46 µM
O=C(c1ccco1)N1CCC[C@@]2(CCN(c3ccncc3)C2)C1 > 46 µM
COc1ccc(Oc2ncc3nc(-c4ccccc4)c(=O)n(C4CC4)c3n2)cc1 > 46 µM

These compounds were tested against Mitogen-activated protein kinase 10 (Mus musculus) (UniProt Q61831) (assay: JNK3 AlphaScreen Assay (AID 530;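 also: kinase came from lysate of stimulated human HepG2 cells; signal reports phosphorylation of biotinylated GST-cJun 1-79 at Ser73 with 10 µM ATP; % is scaled to controls: 0 for no effect and ±100 for the full control effect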)). Conditions: JNK3 lysate, c-Jun phosphorylation; series mostly up to 57.1 µM; activity change, negative = inhibition: at the top concentration.
Procedure, shortened: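 Compound titrations were preincubated 15 minutes at room temperature with substrate, antibody and pre-activated JNK3-containing HepG2 lysate. Reactions were started with 10 uM ATP and stopped with EDTA-containing bead buffer for AlphaScreen detection.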

Activity change, negative = inhibition, inactive:
COCCn1c(=O)c(-c2ccc(Cl)cc2)nc2cnc(OCc3ccccc3)nc21 0.678%
CN1CCN(c2ncncc2-c2ccccc2C(F)(F)F)CC1 0.224%
O=c1c(-c2ccccc2)nc2cnc(N3CCNCC3)nc2n1-c1ccccc1 13.6%
Cc1ccccc1-c1nccc(Nc2ccc(F)cc2)n1 8.7%
COCCn1c(=O)c(-c2ccc(Cl)cc2)nc2cnc(OC)nc21 4.25%
Cc1nc2cnc(N3CCNCC3)nc2n(CCc2ccccc2)c1=O -3.1%
CN1CCN(c2ncnc3ccc(-c4ccccc4C#N)cc23)CC1 -4.45%
CN1CCN(c2ncc3nc(CCc4ccccc4)c(=O)n(Cc4ccc(F)cc4)c3n2)CC1 -0.155%
N#CCCn1c(=O)c(-c2ccc(Cl)cc2)nc2cnc(OCc3ccccc3)nc21 -1.72%
COc1ccc(Oc2ncc3nc(-c4cccs4)c(=O)n(CCC#N)c3n2)cc1 5.39%
COc1ccc(Oc2ncc3nc(CCc4ccccc4)c(=O)n(C[C@H]4CCCO4)c3n2)cc1 23.7%
O=c1cnc2cnc(N3CCNCC3)nc2n1Cc1cccs1 -4.14%
COc1ccc(CNc2ncnc3ccc(-c4ccccc4OC)cc23)c(OC)c1 -12.2%
Clc1ccccc1-c1nc(N2CCNCC2)c2ccccc2n1 -0.763%
COCCn1c(=O)c(CCc2ccccc2)nc2cnc(N3CCN(C)CC3)nc21 -7.1%
COc1cccc(Cn2c(=O)c(C)nc3cnc(N4CCNCC4)nc32)c1 -5.05%
CN1CCN(c2ncc3nc(-c4cc(F)cc(F)c4)c(=O)n(-c4ccccc4)c3n2)CC1 11.2%
O=c1c(-c2ccc(Cl)cc2)nc2cnc(Oc3ccccc3)nc2n1C1CC1 0.523%
COc1cccc(-c2nc(N3CCN(C)CC3)c3ccccc3n2)c1 -3.59%
COCCn1c(=O)c(-c2cn(C)c3ccccc23)nc2cnc(N3CCNCC3)nc21 25.9%
CN1CCN(c2ncc3nc(-c4ccccc4)c(=O)n(-c4ccccc4)c3n2)CC1 18%
COc1ccc(-n2c(=O)cnc3cnc(N4CCNCC4)nc32)cc1 2.41%
O=C(c1cc(C(F)(F)F)cc(C(F)(F)F)c1)N1CCC2(CC1)CCN(c1ccncc1)CC2 2.53%
O=c1cnc2cnc(N3CCNCC3)nc2n1Cc1ccc(F)cc1 -1.27%
Cc1noc(C)c1-c1nc(N2CCNCC2)c2ccccc2n1 1.26%
COCCn1c(=O)c(-c2ccc(OC)cc2)nc2cnc(N3CCNCC3)nc21 3.9%
O=C(c1cc(C(F)(F)F)cc(C(F)(F)F)c1)N1CCC2(CC1)CCN(c1ccccn1)CC2 -4.37%
O=C(Nc1cccc(F)c1)N1CCCC2(CCNCC2)C1 -2.16%
Cc1ccccc1-c1nc(N2CCN(C)CC2)c2ccccc2n1 3.8%
COc1ccc(-n2c(=O)c(-c3ccccc3)nc3cnc(N4CCNCC4)nc32)cc1 9.79%
Cn1c(=O)c(CCc2ccccc2)nc2cnc(OCc3ccccc3)nc21 9.41%
COc1ccc(-c2nc3cnc(N4CCNCC4)nc3n(-c3ccccc3)c2=O)cc1 17.4%
O=C(c1ccco1)N1CCC[C@@]2(CCN(c3ccncc3)C2)C1 2.57%
COc1ccc(Oc2ncc3nc(-c4ccccc4)c(=O)n(C4CC4)c3n2)cc1 0.864%

Source: PubChem BioAssay (NCATS)
